In PubChem BioAssay AID1240 (Sanford-Burnham Center for Chemical Genomics, 2008):
In all, about 50,000 compounds went through this assay and about 800 (1.6%) showed an effect of 50% or more. What follows is part of a selection rich in strong results, with near analogues and random picks from the rest.

Target: Bcl-2-like protein 10 (Homo sapiens) (UniProt Q9HD36)
Assay: Phenotype converters, Bcl-B/TR3 peptide binding displacement, primary biochemical FP (AID 1240);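 also: 0% = Bcl-B with tracer peptide and DMSO and 100% = tracer peptide lacking Bcl-B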
Conditions: GST-Bcl-B / FITC-TR3 peptide fluorescence polarization; stronger effect = higher value; compound at 3.75 mg/L

Bcl-2-like protein 10 (Homo sapiens), sequence (Q9HD36 whole entry, looked up): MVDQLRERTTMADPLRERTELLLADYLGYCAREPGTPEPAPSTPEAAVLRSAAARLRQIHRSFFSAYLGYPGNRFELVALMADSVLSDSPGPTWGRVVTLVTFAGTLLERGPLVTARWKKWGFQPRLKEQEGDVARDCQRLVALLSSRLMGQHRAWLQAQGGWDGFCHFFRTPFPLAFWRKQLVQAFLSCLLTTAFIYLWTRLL

`O=C(Cn1c[n+]([N-][N+](=O)[O-])cn1)Nc1ccc(NC(=O)Cn2c[n+]([N-][N+](=O)[O-])cn2)cc1` was tested. Which displacement did it give?
Its displacement is 59.6%.

How did the displacement turn out when `Cc1nc2ccc(I)cc2c(=O)n1-c1ccc([N+](=O)[O-])cc1Cl` was run?
The displacement was 13%.

How did the displacement turn out when `COc1ccc(-n2c(/C=C/c3ccco3)nc3ccccc3c2=O)cc1` was run?
Its displacement is -27.1%.

For `COc1ccc(-c2ccc(C=C3C(=O)NC(=S)NC3=O)o2)c([N+](=O)[O-])c1`, which displacement is on record?
The displacement was 34.1%.

Which displacement does the source give for `COc1cc(C=C2C(=O)NC(=O)NC2=O)ccc1OCc1ccc(C(=O)O)cc1` here?
The displacement was 0.6%.

Which displacement does the source give for `C=CCn1cc(C=C2C(=O)NC(=O)NC2=O)c2ccccc21` here?
Its displacement is 16.3%.

With `O=C1NC(=O)N(c2ccc(Cl)cc2)C(=O)/C1=C\c1cc(Br)cc(Cl)c1O` as the compound, how does the displacement read?
Its displacement is 4.8%.

With `O=C(Cc1ccccc1)N1CCN(Cc2cccnc2)CC1` as the compound, how does the displacement read?
The displacement was 9.9%.

How did the displacement turn out when `COc1cccc(-n2c(/C=C/c3ccco3)nc3ccccc3c2=O)c1` was run?
The displacement was 106%.

For `COc1ccc(OC)c(-n2c(O)c(C=C3C=Nc4ccccc43)c(=O)[nH]c2=O)c1`, which displacement is on record?
The displacement was 118%.

How did the displacement turn out when `O=[N+]([O-])c1ccc(CNCCc2cccc(F)c2)cc1` was run?
The displacement was 2.2%.

`Cc1cc(C=C2C(=O)NC(=S)NC2=O)c(C)n1-c1ccc(F)cc1` was tested. Which displacement did it give?
Its displacement is 3.8%.

With `COc1ccc(CN2CCN(C(=O)Cc3ccccc3)CC2)cc1Br` as the compound, how does the displacement read?
The displacement was -10%.

How did the displacement turn out when `COc1cccc(CN2CCNCC2)c1OC` was run?
The displacement was 15.6%.

`Cc1cc(C=C2C(=O)NC(=O)NC2=O)c(C)n1C1CCCCC1` was tested. Which displacement did it give?
The displacement was 124%.

Which displacement does the source give for `CN1C(=O)NC(=O)/C(=C/c2ccc(-c3ccc([N+](=O)[O-])cc3Br)o2)C1=O` here?
The displacement was -9.1%.

For `CN1C(=O)C(=Cc2cn(Cc3ccc(F)cc3)c3ccccc23)C(=O)N(C)C1=O`, which displacement is on record?
The displacement was 138%.

Which displacement does the source give for `Cc1cc(/C=C2\C(=O)NC(=S)N(c3ccccc3F)C2=O)c(C)n1C` here?
Its displacement is 14.1%.

`Cc1ccc(-n2c(/C=C3/C(=O)Nc4ccc(Br)cc43)nc3ccccc3c2=O)cc1` was tested. Which displacement did it give?
The displacement was 4.3%.

`Cc1cc(/C=C2/C(=O)NC(=O)N(C)C2=O)c(C)n1-c1ccccc1` was tested. Which displacement did it give?
The displacement was 49.3%.

With `Cc1ccc(N2C(=O)NC(=O)/C(=C\c3cn(CC(=O)O)c4ccccc34)C2=O)cc1` as the compound, how does the displacement read?
Its displacement is 183%.

For `COc1cccc(/C=C2/C(=O)NC(=O)N(c3cccc(C)c3)C2=O)c1O`, which displacement is on record?
The displacement was 3.1%.

For `Cc1ccc(-c2nc3ccccc3c(=O)n2-c2nccs2)cc1`, which displacement is on record?
Its displacement is -0.6%.

`O=C1NC(=O)C(=Cc2ccc(N3CCOCC3)cc2)C(=O)N1` was tested. Which displacement did it give?
Its displacement is 78.9%.

With `CCOc1ccc(N2C(=O)/C(=C/c3cc(Cl)ccc3O)C(=O)NC2=S)cc1` as the compound, how does the displacement read?
The displacement was 0.4%.

With `Cc1cc(C=C2C(=O)NC(=S)NC2=O)c(C)n1-c1ccc(Cl)cc1` as the compound, how does the displacement read?
The displacement was 36.9%.

With `CCCCn1c(=O)c(C(=O)Nc2ccc(I)cc2)c(O)c2ccccc21` as the compound, how does the displacement read?
The displacement was 7.1%.

With `Cc1cc(/C=C2\C(=O)NC(=O)N(c3ccc(Cl)cc3)C2=O)c(C)n1C` as the compound, how does the displacement read?
Its displacement is 1.7%.

For `CCC(C)N1CCN(C(=O)COc2ccc(Cl)cc2)CC1` (stereo unspecified), which displacement is on record?
The displacement was 9.2%.

With `O=C1NC(=S)NC(=O)C1=Cc1ccc(-c2cc(Cl)c([N+](=O)[O-])cc2Cl)o1` as the compound, how does the displacement read?
Its displacement is 19.3%.

`Cc1cc(C=C2C(=O)NC(=O)NC2=O)c(C)n1C` was tested. Which displacement did it give?
Its displacement is 2.4%.

With `CN1C(=O)NC(=O)/C(=C\c2ccc([N+](=O)[O-])o2)C1=O` as the compound, how does the displacement read?
Its displacement is 17.3%.

How did the displacement turn out when `Cc1cc(C=C2C(=O)NC(=O)NC2=O)c(C)n1-c1ccc(N(C)C)cc1` was run?
The displacement was 0.1%.

With `Cc1ccc(N2C(=O)NC(=O)/C(=C\C=C\c3ccccc3)C2=O)cc1` as the compound, how does the displacement read?
Its displacement is 21.4%.

How did the displacement turn out when `CN1C(=O)NC(=O)/C(=C/c2cn(C)c3ccccc23)C1=O` was run?
The displacement was 108%.

For `Cc1cc(C)cc(-n2c(C)cc(C=C3C(=O)NC(=O)NC3=O)c2C)c1`, which displacement is on record?
The displacement was 13.1%.

`O=C1Nc2ccccc2/C1=C/c1nc2ccc(I)cc2c(=O)n1-c1ccccc1` was tested. Which displacement did it give?
The displacement was 4.5%.

`COc1ccccc1-n1c(/C=C/c2ccccc2O)nc2ccccc2c1=O` was tested. Which displacement did it give?
The displacement was -6%.

With `O=C1c2ccccc2-c2onc3c(Br)cc(N4CC4)c1c23` as the compound, how does the displacement read?
The displacement was 178%.

Which displacement does the source give for `CN(C)c1ccc(/C=C2\C(=O)NC(=O)N(c3ccccc3Cl)C2=O)cc1` here?
The displacement was 9.7%.

`N#CC(C#N)=Cc1cccc2ccccc12` was tested. Which displacement did it give?
Its displacement is 5.7%.

For `O=c1c2ccccc2nc(-c2ccccc2F)n1-c1cccc(Cl)c1`, which displacement is on record?
The displacement was -2.3%.

Which displacement does the source give for `C=CCc1cc(/C=C2\C(=O)NC(=O)N(c3cc(C)cc(C)c3)C2=O)cc(OC)c1O` here?
Its displacement is -5.3%.

Which displacement does the source give for `CN1C(=O)NC(=O)/C(=C\c2cc3c(cc2Cl)OCO3)C1=O` here?
The displacement was 0.4%.

`O=C(Cn1c[n+]([N-][N+](=O)[O-])cn1)N1CCN(C(=O)Cn2c[n+]([N-][N+](=O)[O-])cn2)CC1` was tested. Which displacement did it give?
Its displacement is 15%.

With `CCn1cc(C=C2C(=O)NC(=S)NC2=O)c2ccccc21` as the compound, how does the displacement read?
The displacement was 136%.

`CC(C)c1ccc(N2C(=O)CC(=O)NC2=O)cc1` was tested. Which displacement did it give?
Its displacement is -5.9%.

How did the displacement turn out when `O=c1c2ccccc2nc(/C=C/c2ccc(O)c(O)c2)n1-c1ccccc1` was run?
Its displacement is 1.9%.

Which displacement does the source give for `Cc1ccc(N2C(=O)CC(=O)NC2=S)cc1` here?
Its displacement is 5.6%.

`O=C1NC(=O)C(=Cc2ccc(-c3ccc([N+](=O)[O-])cc3Cl)o2)C(=O)N1` was tested. Which displacement did it give?
Its displacement is 66.8%.

How did the displacement turn out when `COc1cc(OC)c(OC)cc1CN1CCN(C(=O)COc2ccccc2)CC1` was run?
Its displacement is -13.1%.

For `O=C1NC(=O)N(Cc2ccccc2)C(=O)/C1=C/c1ccc2c(c1)OCO2`, which displacement is on record?
Its displacement is 13.8%.

How did the displacement turn out when `O=C(CF)NC(Nc1ccc(Br)cc1)C(Cl)(Cl)Cl` (stereo unspecified) was run?
The displacement was 8.3%.

With `O=c1c2ccccc2[nH]c(=S)n1-c1ccccc1` as the compound, how does the displacement read?
The displacement was -9.7%.

`Cc1ccc(N2C(=O)NC(=O)/C(=C\c3ccc(-c4ccc(Cl)c(C(=O)O)c4)o3)C2=O)cc1` was tested. Which displacement did it give?
The displacement was 6.3%.

`COc1ccc(N2C(=O)NC(=O)/C(=C/c3ccc(SC)cc3)C2=O)cc1` was tested. Which displacement did it give?
Its displacement is -9.4%.

How did the displacement turn out when `O=C1C(=Cc2ccc(-c3ccccc3[N+](=O)[O-])o2)C(=O)N(c2ccccc2)C(=S)N1c1ccccc1` was run?
Its displacement is 16.4%.

`CCc1ccccc1N1C(=O)NC(=O)/C(=C\c2cc(C)n(C)c2C)C1=O` was tested. Which displacement did it give?
Its displacement is 87.7%.

`COc1ccc(N2C(=O)NC(=O)/C(=C/c3cn(CC(=O)Nc4ccccc4)c4ccccc34)C2=O)cc1` was tested. Which displacement did it give?
Its displacement is 88.8%.

Which displacement does the source give for `CN1C(=O)NC(=O)/C(=C/c2ccc(I)o2)C1=O` here?
The displacement was 9.2%.

Which displacement does the source give for `O=c1[nH]c(=O)n(-c2ccccc2)c(O)c1N=Nc1ccc(Br)cc1` here?
The displacement was 120%.

`O=C1NC(=S)N(c2ccc(Br)cc2)C(=O)/C1=C/c1ccc(-c2ccccc2C(=O)O)o1` was tested. Which displacement did it give?
Its displacement is 19.2%.

For `COc1ccccc1-n1c(/C=C/c2ccc(O)cc2)nc2ccccc2c1=O`, which displacement is on record?
Its displacement is 119%.

`CCC1CN(C)CCC1(O)c1ccccc1` (stereo unspecified) was tested. Which displacement did it give?
The displacement was -6.1%.

For `O=[N+]([O-])N=C1NC(OCc2ccccc2)C(OCc2ccccc2)N1` (stereo unspecified), which displacement is on record?
The displacement was 1.4%.

Which displacement does the source give for `Cc1ccc(-n2c(C)cc(/C=C3/C(=O)NC(=O)N(C)C3=O)c2C)cc1` here?
Its displacement is -10.4%.

Which displacement does the source give for `O=C1c2ccccc2NC(c2ccccc2F)N1c1ccccc1` (stereo unspecified) here?
The displacement was -0.3%.

For `O=C(N/N=C1/CN2CCC1CC2)c1ccc(O)cc1`, which displacement is on record?
The displacement was 17.8%.

How did the displacement turn out when `COc1ccc(CN2C(=O)NC(=O)/C(=C\c3ccoc3)C2=O)cc1` was run?
Its displacement is -114%.

For `O=C1NC(=O)N(c2cccc(Br)c2)C(=O)/C1=C/c1ccc(-c2ccc(C(=O)O)cc2)o1`, which displacement is on record?
The displacement was -56.7%.

`CN1C(=O)C(=Cc2ccccc2Cl)C(=O)N(C)C1=O` was tested. Which displacement did it give?
Its displacement is -0.3%.
